Outcome and Potency data for 27 compounds are collected here from PubChem BioAssay (NCATS).

The structures appear in SMILES notation. Results filed as inconclusive are left out. Where a call stands in place of a potency, no number is given. Calls of active or inactive are those of the source. Unless noted, the call rests on the fitted dose curve; in most records, active means well fitted curve in the direction sought with a large enough effect; inconclusive means small, poorly fitted or top-dose-only effect, or another doubt; inactive means no such curve, though single readings can be large; an effect the other way counts as inactive or inconclusive.

Assay [1] has as its target Mitogen-activated protein kinase 10 (Mus musculus) (UniProt Q61831). Briefly: JNK3 AlphaScreen Assay (AID 530; active means well fitted curve in either direction with a large enough effect, not every such curve was filed as active;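 further: kinase came from lysate of stimulated human HepG2 cells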). The note with it: JNK3 lysate, c-Jun phosphorylation; series mostly up to 57.1 µM. The method in brief: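 JNK3 came from HepG2 lysates pre-activated with IL-1beta and TNF-alpha and phosphorylated biotinylated GST-cJun (1-79) at 10 uM ATP, pH 7.6, room temperature. Compounds were titrated. AlphaScreen signal used anti-phospho-cJun (Ser73) antibody.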
On the technique in general: Alpha assays give light when donor and acceptor beads are brought close together.

Assay [2] has as its target Cytochrome P450 3A4 (Homo sapiens) (UniProt P08684). In words: qHTS Assay for Inhibitors and Substrates of Cytochrome P450 3A4 (AID 884). Further: potency means the concentration at half of the fitted maximal effect; nearly all actives have a fitted effect of over 50% in size. The note with it: recombinant CYP3A4, Luciferin-PPXE luminescence; series mostly up to 57.1 µM. In outline: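 20 nM human CYP3A4 with 25 uM Luciferin-PPXE (at KM) in 200 mM KPO4, preincubated 10 min with compound; NADPH regeneration started a 60 min RT reaction. Luciferin detected by luminescence, normalized to 57 uM ketoconazole as full inhibition.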

Assay [3] shares this target. In words: qHTS Assay for Activators of Cytochrome P450 3A4 (AID 885). Further: nearly all actives have a fitted effect of over 65% in size. The note with it: recombinant CYP3A4, Luciferin-PPXE luminescence, 60 min; series mostly up to 57.1 µM. In outline: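 Signal was normalized against complete inhibition by 57 uM ketoconazole. The reaction used 20nM CYP3A4 with 25uM Luciferin-PPXE, 10-min compound preincubation and a 60-min NADPH-supported step at RT.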

Cytochrome P450 3A4 (Homo sapiens), sequence (P08684 whole entry, looked up): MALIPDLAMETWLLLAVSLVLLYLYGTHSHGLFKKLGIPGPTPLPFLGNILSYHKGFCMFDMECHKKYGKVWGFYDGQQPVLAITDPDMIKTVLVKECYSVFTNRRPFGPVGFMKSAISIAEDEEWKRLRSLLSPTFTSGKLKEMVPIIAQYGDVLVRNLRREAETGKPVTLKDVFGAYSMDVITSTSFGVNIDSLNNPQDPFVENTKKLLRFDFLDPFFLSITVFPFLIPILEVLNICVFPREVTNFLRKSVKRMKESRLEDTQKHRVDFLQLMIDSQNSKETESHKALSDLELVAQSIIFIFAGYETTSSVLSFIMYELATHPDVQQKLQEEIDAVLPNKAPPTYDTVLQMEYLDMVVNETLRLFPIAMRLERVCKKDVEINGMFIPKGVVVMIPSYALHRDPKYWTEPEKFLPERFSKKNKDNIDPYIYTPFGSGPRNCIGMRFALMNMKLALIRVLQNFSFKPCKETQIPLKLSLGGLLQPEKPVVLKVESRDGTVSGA

For `COC(=O)CNC(=O)C1(C)C=CCN1C(=O)c1ccccc1` (stereo not given), in assay [1], the outcome was inactive. Also, the Potency in assay [2] was 39.8 µM (active). For the same compound, the Potency result in assay [3] was “inactive”.
Take `CNC(=O)[C@@]1(Cc2ccccc2)C=C[C@@H](C)N1C(=O)OC`: in assay [1], the compound was called inactive. Also, the Potency in assay [2] was 12.6 µM (active). For the same compound, in assay [3], the Potency result was “inactive”.
As to `COC(=O)c1ccc(C(/C=C/[C@@H](C)C(=O)NCCc2c[nH]c3ccccc23)NC(=O)OCc2ccccc2)cc1` (stereo not given in full), the call in assay [1] was inactive. In addition, in assay [2], the Potency is 3.16 µM (active). Besides, the Potency result in assay [3] was “inactive”.
Consider `COC(=O)c1ccc(C(NC(=O)OCc2ccccc2)/C(C)=C/[C@@H](C)C(=O)NCc2nc3ccccc3s2)cc1` (stereo not given in full), for which the outcome in assay [1] was inactive. Further, the Potency in assay [2] was 3.98 µM (active). The Potency entry in assay [3] is “inactive”.
Consider `COC(=O)[C@@H]1C[C@@]1(C)[C@@H](NC(=O)OCc1ccccc1)c1ccccc1`, for which the outcome in assay [1] was inactive. The Potency in assay [2] was 25.1 µM (active). Also, the Potency entry in assay [3] was “inactive”.
With `COC(=O)c1ccc(C(/C=C/[C@@H](C)C(=O)N[C@H](C)CO)NC(=O)OCc2ccccc2)cc1` (stereo not given in full), the result in assay [1] was inactive. The Potency in assay [2] was 15.8 µM (active). In assay [3], the Potency result is “inactive”.
On to `COC(=O)N1[C@H](Cc2ccccc2)C=C[C@]1(C)C(=O)NCc1ccccn1`, for which the compound was called inactive in assay [1]. Moreover, in assay [2], the Potency was 7.94 µM (active). Moreover, the Potency result in assay [3] was “inactive”.
Regarding `CC(=O)N1CC=CC1(CC(C)C)C(=O)NCCc1c[nH]c2ccccc12` (stereo not given), the compound was called inactive in assay [1]. In addition, the Potency in assay [2] is 3.98 µM (active). Moreover, the Potency entry in assay [3] is “inactive”.
Consider `COC(=O)c1ccc(C(/C=C/[C@@H](C)C(=O)NCCN2CCCC2)NC(=O)OCc2ccccc2)cc1` (stereo not given in full), for which the compound was called inactive in assay [1]. Further, the Potency in assay [2] is 10 µM (active). Besides, in assay [3], the Potency entry was “inactive”.
As to `CCCCCCN(C(=O)CCCCCN1C(=O)NC(c2ccc([N+](=O)[O-])cc2)C(C(=O)OCc2ccccc2)=C1C)C(C(=O)NCCCC)c1ccc(OCC(=O)OC)c(C(=O)OC)c1` (stereo not given), the call in assay [1] was inactive. Further, in assay [2], the Potency was 2 µM (active). The Potency entry in assay [3] was “inactive”.
Consider `COC(=O)c1ccc(C(NC(=O)OCc2ccccc2)/C(F)=C/[C@@H](C)C(=O)NCc2cc(F)cc(F)c2)cc1` (stereo not given in full), for which, in assay [1], the compound was classed as inactive. For the same compound, the Potency in assay [2] was 3.98 µM (active). For the same compound, in assay [3], the Potency entry is “inactive”.
`COC(=O)c1ccc(C(NC(=O)OCc2ccccc2)/C(C)=C/[C@@H](C)C(=O)NCc2cc(F)cc(F)c2)cc1` (stereo not given in full): the outcome in assay [1] was inactive. In addition, the Potency in assay [2] was 3.16 µM (active). For the same compound, the Potency entry in assay [3] is “inactive”.
Regarding `COCCNC(=O)[C@H](C)/C=C(\c1cccnc1)C(NC(=O)OCc1ccccc1)c1ccc(C(=O)OC)cc1` (stereo not given in full), in assay [1], the compound was classed as inactive. In addition, in assay [2], the Potency is 5.01 µM (active). Also, the Potency result in assay [3] was “inactive”.
As to `CC(C)CC1(C(=O)NCC2CC2)C=CCN1C(=O)c1ccccc1` (stereo not given), the call in assay [1] was inactive. Moreover, the Potency in assay [2] was 15.8 µM (active). Further, the Potency result in assay [3] was “inactive”.
For the compound `COC(=O)c1ccc(C(NC(=O)OCc2ccccc2)/C(=C/[C@@H](C)C(=O)NCc2ccc(OC)c(OC)c2)c2cccnc2)cc1` (stereo not given in full), the call in assay [1] was inactive. In addition, the Potency in assay [2] is 3.16 µM (active). In assay [3], the Potency result is “inactive”.
Turning to `CNC(=O)[C@H](C)/C=C(\c1cccnc1)C(NC(=O)OCc1ccccc1)c1ccc(C(=O)OC)cc1` (stereo not given in full), in assay [1], the outcome was inactive. Moreover, the Potency entry in assay [3] was “inactive”.
On to `COC(=O)c1ccc(C(NC(=O)OCc2ccccc2)/C(F)=C/[C@@H](C)C(=O)NC2CCCCC2)cc1` (stereo not given in full), for which the outcome in assay [1] was inactive. In addition, in assay [2], the Potency was 3.98 µM (active). In addition, in assay [3], the Potency result is “inactive”.
As for `CCCCNC(=O)C(c1ccc(OCC(=O)OC)c(C(=O)OC)c1)N(Cc1ccccc1)C(=O)CCCCCN1C(=O)NC(c2ccc(-c3ccccc3)cc2)C(C(=O)OCc2ccccc2)=C1C` (stereo not given), the outcome in assay [1] was inactive. For the same compound, the Potency in assay [2] was 5.01 µM (active). The Potency result in assay [3] is “inactive”.
On to `COC(=O)C1(C)C=CC2(CCCCC2)N1C(=O)c1ccccc1` (stereo not given), for which the result in assay [1] was inactive. For the same compound, in assay [3], the Potency result is “inactive”.
Take `COC(=O)[C@@]1(C)C=C[C@@H](Cc2ccccc2)N1C(C)=O`: in assay [1], the compound was classed as inactive. Moreover, the Potency entry in assay [3] was “inactive”.
With `COC(=O)c1ccc(C(NC(=O)OCc2ccccc2)/C(C)=C/[C@@H](C)C(=O)NCCO)cc1` (stereo not given in full), the result in assay [1] was inactive. Also, the Potency in assay [2] was 2.51 µM (active). For the same compound, the Potency entry in assay [3] is “inactive”.
`CC1=C(C(=O)OCc2ccccc2)C(c2ccc(C3CCCCC3)cc2)NC(=O)N1CCCCCC(=O)O` (stereo not given): in assay [1], the outcome was inactive. For the same compound, in assay [3], the Potency entry was “inactive”.
On to `CC(Cc1ccccc1)C(=O)N[C@@H](CO)Cc1ccccc1` (stereo not given in full), for which, in assay [1], the compound was classed as inactive. For the same compound, the Potency in assay [2] is 15.8 µM (active). Further, the Potency result in assay [3] was “inactive”.
With `C[C@H]1C2=C3C(CC[C@H]4C(OCc5ccc(F)cc5C(F)(F)F)OC[C@](C)([C@@H]34)N(C(=O)OC(C)(C)C)C2)C2COC(=O)OCC21` (stereo not given in full), the compound was classed as inactive in assay [1]. The Potency result in assay [3] was “inactive”.
As to `CNC(=O)[C@@H]1C[C@H]1[C@@H](NC(=O)OCc1ccccc1)c1ccccc1`, the result in assay [1] was inactive. Also, in assay [2], the Potency is 12.6 µM (active). Also, the Potency result in assay [3] was “inactive”.
As for `COC(=O)C1(C)C=CC2(CCCCC2)N1C(C)=O` (stereo not given), the compound was classed as inactive in assay [1]. The Potency result in assay [3] was “inactive”.
As to `CCCCCCN(C(=O)CCCCCN1C(=O)NC(c2ccc3ccccc3c2)C(C(=O)OCc2ccccc2)=C1C)C(C(=O)NCCCC)c1ccc(OCC(=O)OC)c(C(=O)OC)c1` (stereo not given), in assay [1], the outcome was inactive. In assay [2], the Potency was 2.51 µM (active). Moreover, the Potency entry in assay [3] is “inactive”.
